TGFb SMAD3 inh: qHTS for Inhibitors of TGF-b; AID 588855, 2011; Potency, µM (top dose mostly 46.1 µM), for inactives: top-dose activity, negative = inhibition, usual class: inhibitors; HepG2 CAGA-GFP TGF-b/SMAD3 reporter, GFP fluorescence, 18 h; TGF-beta stimulated, 500 pg/mL final; 410,000 compounds, 1.2% hits; also: % is scaled to controls: 0 for no effect and ±100 for the full control effect; nearly all actives have a fitted effect of over 65% in size
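GFP signal (ex488/em500-530) from TGF-beta-stimulated HEPG2 CAGA-GFP cells, 500 pg/mL final, 18 h at 37 degrees C in DMEM plus 1% FBS, normalized to unstimulated and DMSO-stimulated controls.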
HepG2 viability: qHTS for Inhibitors of TGF-b: Cytotox Counterscreen; 410,000 compounds, 0.76% hits; Potency, µM (doses to about 46.1 µM), for the others: at the highest dose activity change, negative = cytotoxicity, most hits filed as cytotoxic; HepG2 CAGA-GFP viability, ATP luminescence, 18 h
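CellTiter-Glo luminescence gave cytotoxicity after 18 hours at 37 degrees C. The cells were HepG2 CAGA-GFP in 1% FBS DMEM, stimulated with 500 pg/mL TGF-beta after compound addition. %Activity was normalised to no-cell wells (complete cell-killing) and DMSO (no toxicity), and curves were fitted and classified.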
HT1080NT lethal: qHTS for induction of synthetic lethality in tumor cells producing 2HG: qHTS for the HT-1080-NT fibrosarcoma cell line. Potency, µM (top dose mostly 46.1 µM), without a hit: at the highest dose activity, negative = less viability, most hits filed as cytotoxic. AID 686970, 2013. 360,000 compounds, 1.6% hits. HT-1080-NT fibrosarcoma viability, CellTiter-Glo ATP luminescence, 48 h;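 also: NT is the 2HG producing partner of a matched IDH1 knockdown line; 0% = DMSO-treated cells and -100% = media-only wells without cells; nearly all actives have a fitted effect of over 55% in size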
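Compounds were tested in concentration-response format on HT-1080-NT cells for 48 hours at 37 degrees C. Cell viability came from CellTiter-Glo luminescence; curves were classified by r2, response magnitude and activity.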
KB-3-1 cytotox: qHTS assay for MDR1-selective chemotherapeutics: Primary screen using the parental adenocarcinoma cell KB-3-1; KB-3-1 viability, CellTiter-Glo ATP luminescence, 72 h; Potency, µM (series often up to 46.1 µM), most hits filed as cytotoxic; 400,000 compounds, 1.4% hits; AID 1347075, 2019; also: % is scaled to controls: 0 for no effect and ±100 for the full control effect; nearly all actives have a fitted effect of over 60% in size
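72 h, 37 °C compound treatment of KB-3-1 parental cells; CellTiter-Glo added, 10 min, luminescence read. Data corrected against DMSO-only plates and normalized before curve fitting.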
KB-V1 MDR tox: qHTS assay for MDR1-selective chemotherapeutics: Primary screen using the drug-selected MDR subline cells KB-V1 | Potency, µM (series often up to 46.1 µM), usual class: cytotoxic | KB-V1 MDR cells viability, CellTiter-Glo, 72 h | 400,000 compounds, 3.4% hits; also: % is scaled to controls: 0 for no effect and ±100 for the full control effect; nearly all actives have a fitted effect of over 60% in size
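qHTS viability screen in drug-selected KB-V1 MDR cells: 72 h compound treatment at 37 degrees C, ATP luminescence end point.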
HT1080 IDH1KD tx: qHTS for induction of synthetic lethality in tumor cells producing 2HG: qHTS for the HT-1080-IDH1KD cell line | 360,000 compounds, 2% hits | AID 686971, 2013 | HT-1080 IDH1 knockdown viability, ATP luminescence, 48 h | Potency, µM (highest dose often 46.1 µM), for inactives: at the highest dose activity, negative = toxicity, actives largely listed as cytotoxic;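 also: 0% = DMSO wells and -100% = cell-free medium wells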
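Luminescent ATP read-out (CellTiter-Glo, 10 min at room temperature) after 48 h compound exposure at 37 °C gave viability of IDH1-knockdown HT-1080 cells. Activity was normalised to DMSO and cell-free wells, then fitted as concentration-response curves.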
The depositor's hits bear a star; i = inactive; ? = inconclusive; nt = no result shown. An excerpt weighted towards active compounds, which were near 6.6% of everything screened. Calls follow the shape of the dose curve; as a rule, active = well fitted curve in the direction sought with a large enough effect; inconclusive = small, poorly fitted or top-dose-only effect, or another doubt; inactive = no such curve, though single readings can be large; an effect the other way counts as inactive or inconclusive. Potency is read from the fitted curve at half-maximal effect.

SMILES	TGFb SMAD3 inh	HepG2 viability	HT1080NT lethal	KB-3-1 cytotox	KB-V1 MDR tox	HT1080 IDH1KD tx
CCOC(=O)c1sc(N(Cc2ccccc2)C(=O)CCl)nc1C	?	-173%	?	i	i	18µM*
O=C(N/N=C/c1ccc(O)cc1)c1ccc(NC(=O)c2ccccc2Br)cc1	-1%	-19%	-22%	i	i	?
CC(C)c1ccc(NC(=O)C2CCCN(S(=O)(=O)c3cccc4nsnc34)C2)cc1 (stereo not drawn)	?	-32%	nt	i	i	nt
COc1ccc(CN2CCN(C(=O)c3ccc(S(=O)(=O)N4CCCCCC4)cc3)CC2)cc1	-6%	11%	16µM*	8.2µM*	2.3µM*	-28%
CN(C)c1ccc(/C=C/c2cnnc3ccccc23)cc1	29%	-7%	nt	?	?	nt
COc1cc(NC(=O)c2ccccc2)c(OC)cc1NC(=O)CN1C(=O)N(C)C2(CCCCC2)C1=O	?	7%	6%	i	i	0%
CN1CCN(c2ccc(-c3cc(NC=O)c4ncc(-c5ccc(F)c(Cl)c5)n4c3)cc2)CC1	20µM*	-86%	?	?	?	?
COc1ccc(CC(=O)NCc2ccc(F)cc2)cc1S(=O)(=O)N1CCOCC1	8%	8%	0%	i	i	6%
CCCCNC(=O)C1(C)CCN1C(=O)c1cc(-c2cccs2)oc1C (stereo not drawn)	?	-54%	?	?	i	23µM*
CCOc1cccc(OCCOCCOc2ccccc2C(C)=O)c1	-6%	-27%	8%	i	15µM*	17%
CCCC(=O)N1CCN(c2ccc(NC(=O)c3ccc(Br)o3)cc2)CC1	-2%	-2%	19%	i	i	9%
CCCC1NC(=O)c2cc3ccccc3cc2-n2c1nc1ccc(F)cc1c2=O (stereo not drawn)	-10%	-31%	-1%	?	?	-5%
Cc1cc(C(=O)N2CCN(c3ncccn3)CC2)sc1-c1ccccc1	-22%	-3%	20%	i	21µM*	0%
CC1(c2ccc3c(c2)OCO3)NC(=O)N(CC(=O)Nc2ccccc2[N+](=O)[O-])C1=O (stereo not drawn)	-20%	3%	-2%	i	15µM*	4%
Cc1ccccc1C=Nc1ccccc1C(N)=O	?	4%	16µM*	3.7µM*	?	16µM*
CCN(CC)C(=O)CSc1nc(-c2cccs2)cc(-c2cccs2)c1C#N	-6%	-13%	-2%	i	18µM*	-3%
O=C(Nc1ccn(CCCN(CCCn2ccc(NC(=O)OCc3ccccc3)nc2=O)CCc2cc3ccccc3[nH]2)c(=O)n1)OCc1ccccc1	-16%	-17%	?	i	i	18µM*
O=C(CSc1nc(=O)[nH]c2c1CCC2)NCc1ccc(Cl)cc1	-2%	0%	nt	nt	nt	nt
COc1ccccc1N1CCN(C(=O)Cn2c(=O)nc(-c3ccccc3)c3ccccc32)CC1	?	-29%	nt	nt	nt	nt
CC1(C)CC(=O)C2=C(C1)NC(SCC(=O)Nc1ccccc1)=C(C#N)C21CCCCC1	?	-36%	?	?	21µM*	-16%
CC(NC(=O)c1cccs1)C(c1cccs1)N1CCN(c2ccccc2)CC1 (stereo not drawn)	-4%	-12%	-11%	i	i	-3%
COc1ccc(OC)c(NC(=O)CSc2cn(CC(=O)N3CCCCCC3)c3ccccc23)c1	?	-30%	nt	nt	nt	nt
CCOC(=O)c1cccc(NC(=O)C2CCCN(S(=O)(=O)c3cc(Br)cc4c3N(C(=O)CC)CC4)C2)c1 (stereo not drawn)	-4%	0%	nt	i	i	nt
COc1ccc(CN(C)C(=O)c2cccc(NS(=O)(=O)c3ccccc3)c2)cc1F	-6%	-13%	-11%	i	8.2µM*	-1%
O=C(CSc1nnc(-c2ccc(Cl)cc2)n1-c1ccccc1)N/N=C/c1ccccc1C(=O)O	4%	-11%	-25%	i	i	0%
SMILES	TGFb SMAD3 inh	HepG2 viability	HT1080NT lethal	KB-3-1 cytotox	KB-V1 MDR tox	HT1080 IDH1KD tx
COc1ccc(CNC(=O)C2CCN(S(=O)(=O)N3CCC4(CC3)OCCO4)CC2)c(OC)c1	-6%	8%	?	i	i	16µM*
c1cc[n+](CCCC[n+]2ccccc2)cc1	-11%	-3%	0%	i	i	6%
COc1ccc(OC)c(NC(=O)c2c(NCc3ccc(C)o3)sc3c2CCC(C)C3)c1 (stereo not drawn)	?	-72%	nt	i	i	nt
CC[n+]1c(/C=C/Nc2ccccc2)sc2ccccc21	-15%	-18%	-9%	?	?	-19%
COc1ccc(-c2noc(CN(C(=O)COc3cc(C)c(Br)c(C)c3)C(C)C)n2)cc1	?	-32%	nt	?	?	nt
CCOCCn1c(CN2CCN(c3ccc(F)cc3)CC2)nc2c1c(=O)n(C)c(=O)n2C	-3%	-19%	-3%	?	9.2µM*	-14%
CCCCCNC(=O)C(c1ccnc2ccccc12)n1c(=O)c(-c2cc3ccccc3[nH]2)nc2ccccc21 (stereo not drawn)	nt	nt	-26%	i	?	-22%
COc1cc(C=C2C(=O)c3ccccc3C2=O)cc(OC)c1OC	13%	1%	19%	i	i	12%
CC1CCN(C(=S)c2ccc3c(c2)OCO3)CC1	?	-7%	4%	i	i	13%
c1nc(N2CCCCCC2)c2[nH]cnc2n1	-3%	3%	-5%	i	23µM*	-12%
CC(C)C[C@H](NC(=O)c1nc[nH]c1C(=O)NC(c1ccccc1)c1ccccc1)C(=O)OC(C)(C)C	?	0%	26µM*	?	?	21µM*
Cc1coc2c1C(=O)C(=O)c1c-2ccc2c1CCCC2(C)C	?	-32%	-17%	6.5µM*	7.3µM*	-17%
COCCNC(=O)CCCn1c(SCc2ccccc2C)nc2c(sc3ccccc32)c1=O	-10%	-17%	nt	nt	nt	nt
CC(=O)c1cccc(NC(=S)NCCc2ccc(Cl)cc2)c1	-19%	-20%	-3%	?	18µM*	0%
CCCCCCCCn1ccc(=N)cc1	-24%	-32%	?	5.8µM*	i	-22%
